Compounds with a hit are over-represented: about 4.2% of the library has one in this group of screens.
NALP1 yeast inh: NALP1 inhibition; S. cerevisiae NALP1/ASC/caspase-1 growth, X-gal OD620, 72 h; inhibition, % at 10 µM; actives 0.61% (n = 280,000); in the data active = inhibition mostly above about 24%, no sharp cut-off; inactive = mostly below about 32%
tim23-1 inh: growth inhibitors of tim23-1 mutant yeast. S. cerevisiae tim23-1 growth, BacTiter-Glo luminescence, 24 h. inhibition, % at 20 µM. actives 1.3% (n = 330,000). AID 463212;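 active = growth inhibition of the mutant yeast at or above 50%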;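 also: temperature-sensitive mutant grown at 25 °C; plate controls were DMSO-treated mutant yeast for no effect and medium wells lacking yeast for full effect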
PfHsp90 yeast 2: growth inhibition of yeast expressing Plasmodium Hsp90 | AID 504621 | inhibition, % at 9.4 µM | actives 0.32% (n = 310,000) | S. cerevisiae expressing PfHsp90, BacTiter-Glo ATP, 48 h; yeast lacking PDR1 and PDR3 efflux regulators;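 active = every replicate shows inhibition above about 80%, whatever the replicate mean, limit read from the data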;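 also: 0% = DMSO neutral controls and 100% = 20 µM radicicol positive controls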
TIM10 inh: TIM10 yeast growth inhibition | S. cerevisiae TIM10 strain growth, BacTiter-Glo luminescence, 24 h | inhibition, % at 10 µM | actives 1.4% (n = 330,000);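 active = inhibition of 40% or more at the single tested concentration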;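 also: wild-type TIM10 isogenic control strain grown at permissive 25 °C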
NLRP3 yeast inh: NALP3 inhibition in yeast; inhibition, % at 10 µM; AID 2825; actives 0.39% (n = 330,000); Yeast reconstituted NLRP3/ASC/caspase-1, beta-gal luminescence, 24 h;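 active = inhibition of 50% or more; inactive = inhibition below 50%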;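 also: plate controls were induced DMSO wells for no effect and uninduced yeast grown without galactose for full effect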
tim10-1 inh: tim10-1 yeast growth inhibition. S. cerevisiae tim10-1 ts strain growth, BacTiter-Glo, 24 h. inhibition, % at 20 µM. actives 2.2% (n = 330,000);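 active = inhibition of at least 40%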;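 also: mutant grown at 25 °C; 0% = DMSO wells with yeast and 100% = wells holding no yeast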
tim10-1 conf: confirmation of tim10-1 mutant yeast growth inhibitors | S. cerevisiae tim10-1 ts strain growth, BacTiter-Glo, 24 h | actives 56% (n = 7,400) | AID 463213 | inhibition, % at 20 µM | shares compounds with tim10-1 inh;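 active = inhibition of yeast growth at or above a set limit in either of two repeat tests at 20 µM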;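 also: tim10-1 mutant grown at permissive 25 °C to find synthetic lethal compounds; 0% = DMSO yeast wells and 100% = medium wells without yeast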
An asterisk follows results filed as active; / = not tested or not shown.

SMILES	NALP1 yeast inh	tim23-1 inh	PfHsp90 yeast 2	TIM10 inh	NLRP3 yeast inh	tim10-1 inh	tim10-1 conf
CCNC(=S)Nc1ccc(N(c2ccccc2)C(C)C)cc1	0.2	18.5	-10.2	4.6	10.1	42.4*	27.6
Cc1ccc(C(=O)N2CCCC(N3CCN(c4cccc(C(F)(F)F)c4)CC3)C2)s1 (stereo not given)	23.4	34.9	-9.8	17.7	10.4	42.0*	21.1
CCCN(CCC)c1ncnc2nc[nH]c12	17.4	24.8	1.5	3.1	9.1	44.8*	12.8
COc1ccc2c(c1)C(=O)N1[C@H]3c4cc(OC)ccc4OC[C@@H]3[C@H](c3ccccc3)[C@]1(C)C(=O)N2	/	6.5	-36.4	-4.5	12.3	25.1	/
COc1ccc(NC(=O)c2ccc([N+](=O)[O-])s2)c([N+](=O)[O-])c1	3.4	11.1	-6.5	14.5	16.3	5.8	/
COc1ccccc1CNC(=S)Nc1ccc(F)cc1	-3.5	32.9	-2.4	16.1	-21.4	48.0*	1.3
Cc1cc(NC(=O)c2ccccc2Oc2ccccc2)no1	8.7	32.6	2.1	38.8	-14.3	43.5*	31.4*
O=C(CN1CCN(S(=O)(=O)c2ccccc2)CC1)Nc1ccc(Cl)c(Cl)c1	-4.1	10.1	/	24.9	8.5	43.1*	30.0*
CCC(C)(C)C1CCc2[nH]nc(C(=O)NCCNC(=O)OC(C)(C)C)c2C1 (stereo not given)	/	31.5	-7.6	12.7	3.2	22.2	/
Clc1ccc(-c2nnc(Sc3nc4ccccc4o3)c3ccccc23)cc1	10.6	46.4	-34.5	39.8	23.9	41.6*	16.7
Cc1ccc(S(=O)(=O)N2CCOCC2)cc1NC(=O)CNc1ccccc1N1CCCC1=O	/	7.6	/	1.1	9.1	13.9	/
COc1ccc2cc(CNCCOCCOCCNCc3ccc4cc(OC)ccc4c3)ccc2c1	/	/	-18.5	/	/	/	/
c1coc(C2Nc3cccc4cccc(c34)N2)c1	5.1	45.0	/	37.6	11.7	40.7*	35.4*
CCOc1ccc(CCNc2nc3ccccc3n3cnnc23)cc1OCC	2.7	20.5	-17.9	15.5	7.4	18.2	/
Cc1cc(C)c(S(=O)(=O)NC2CC(C)(C)NC(C)(C)C2)cc1Br	0.1	5.6	-9.0	-3.3	10.2	5.2	/
CCOC(=O)c1c(NC(=O)COC(=O)Cn2cnc3c2c(=O)n(C)c(=O)n3C)sc(C)c1CC	/	27.8	-13.5	3.2	10.1	29.9	/
CCC1CN(C(=O)N2CCC(C(=O)Nc3ccccc3OC)CC2)c2ccccc2O1 (stereo not given)	15.5	8.7	38.7	2.7	21.6	28.9	/
CCOc1ccc2nc(SC3CC(=O)N(c4ccc(OC)cc4OC)C3=O)sc2c1 (stereo not given)	9.1	34.5	-23.8	36.1	20.4	44.0*	43.0*
CCOC(=O)c1csc(NC(=O)CSc2nnnn2-c2ccc(OC)cc2)n1	-7.3	15.9	1.3	7.8	-0.2	7.9	/
COc1ccccc1N1CCN(C(=O)c2ccc3[nH]c(C)c(C)c3c2)CC1	-4.1	45.6	-27.7	25.9	9.3	42.3*	25.2
CC(C)CCNC(=O)NC(=O)COC(=O)/C=C/c1cccc([N+](=O)[O-])c1	4.4	18.1	3.1	24.8	15.6	42.5*	18.5
CC1C(c2ccc3c(c2)OCO3)c2cc3c(cc2OC1N1CCOCC1)OCO3 (stereo not given)	/	/	14.7	/	/	/	/
c1ccc(CSc2nnc3ccc(-c4ccco4)nn23)nc1	-7.3	18.3	6.8	2.8	6.3	-2.1	/
COc1ccc2[nH]c3c(=O)n4c(nc3c2c1)SCCC4	1.6	36.5	-0.1	31.7	9.6	40.5*	38.7*
CN(Cc1ccno1)C(=O)CC1C(=O)NCCN1CC(c1ccccc1)c1ccccc1 (stereo not given)	5.4	-0.8	-32.7	2.2	13.2	-3.5	/
CCOC(=O)Nc1nc(-c2ccc(Cl)cc2Cl)cs1	19.5	41.2	-6.9	36.3	25.3	40.4*	17.2
Cc1ccc(OC(=O)c2ccc([N+](=O)[O-])cc2Cl)cn1	4.6	22.0	0.1	13.3	3.7	42.6*	23.4
O=C1c2cccc3cccc(c23)C(=O)N1c1nccs1	10.9	-3.6	/	5.2	-4.9	7.8	/

Screens deposited in PubChem by several laboratories.
